Experimental data taken from PubChem BioAssay (Tox21).
Results filed as inconclusive are left out. Entries that show only a call come without a potency. Unmarked numbers belong to inactive results. Calls of active or inactive are those of the source. Unless noted, the call rests on the fitted dose curve; in most records, active means well fitted curve in the direction sought with a large enough effect in the repeat runs; inconclusive means weak or mixed curves; inactive means no such curve, though single readings can be large; an effect the other way counts as inactive or inconclusive.

How the values were obtained:
[1] = qHTS assay to identify aromatase inhibitors - cell viability counter screen (AID 743084);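 further: cells stimulated with testosterone during compound exposure; nearly all actives have a fitted effect of over 55% in size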
[2] = target: Aryl hydrocarbon receptor (Homo sapiens) (UniProt P35869); experiment: qHTS assay to identify small molecule that activate the aryl hydrocarbon receptor (AhR) signaling pathway (AID 743085); further: nearly all actives have a fitted effect of over 15% in size; further: potency means the concentration at half of the fitted maximal effect;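 on activation: HG2L7.5c1 human HepG2 liver cells with stably integrated DRE-driven firefly reporter; series mostly up to about 70 µM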
Summary of the method: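 Luminescence (ONE-Glo) from a dioxin-responsive-element luciferase reporter in HG2L7.5c1 HepG2 cells after 24 hr compound exposure at 37C; viability measured by CellTiter-Fluor fluorescence beforehand.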

[3] = qHTS assay to identify small molecule that activate the aryl hydrocarbon receptor (AhR) signaling pathway - cell viability counter screen (AID 743086);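 further: HepG2 liver cells carrying the AhR DRE luciferase reporter; series mostly up to about 70 µM; nearly all actives have a fitted effect of over 45% in size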
Summary of the method: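 HepG2-AhR-luc (HG2L7.5c1) cells, 4000/well, treated 24 h at 37 C with compound; viability measured as CellTiter-Fluor fluorescence after 30 min in the same wells as the luciferase read.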

[4] = target: Peroxisome proliferator-activated receptor gamma (Homo sapiens) (UniProt P37231); experiment: qHTS assay to identify small molecule agonists of the peroxisome proliferator-activated receptor gamma (PPARg) signaling pathway (AID 743094; active means well fitted activation curve with a large enough effect in the signal ratio in the repeat runs, not every such curve was filed as active; the % refers to the signal ratio)
Summary of the method: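 Quantitative HTS agonist mode: stable HEK293H line with UAS-beta-lactamase reporter under PPARg control, 17 h compound exposure at 37C, fluorescence after 1 h FRET substrate loading at room temperature.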

[5] = target: Peroxisome proliferator-activated receptor gamma (Homo sapiens) (UniProt P37231); experiment: qHTS assay to identify small molecule antagonists of the peroxisome proliferator-activated receptor gamma (PPARg) signaling pathway (AID 743191; calls by dose curve; further: nearly all actives have a fitted effect of over 30% in size; further: potency means the concentration at half of the fitted maximal effect)
Summary of the method: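 GeneBLAzer PPARg UAS-bla HEK293H cells, 5 h post-plating, exposed to compounds 17 h at 37C. LiveBLAzer B/G FRET substrate added for 1 h at room temperature; beta-lactamase reporter read by fluorescence intensity.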

[6] = qHTS assay to identify small molecule antagonists of the peroxisome proliferator-activated receptor gamma (PPARg) signaling pathway - cell viability counter screen (AID 743194); further: nearly all actives have a fitted effect of over 55% in size
Summary of the method: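 Cytotoxicity counter screen in PPARg-bla HEK293H cells, same wells as reporter assay. Compounds plus 50 nM rosiglitazone (final) for 17 h at 37 C, then viability read by CellTiter-Glo luminescence.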

[7] = qHTS assay for small molecule agonists of the antioxidant response element (ARE) signaling pathway (AID 743202; active means well fitted activation curve with a large enough effect in the signal ratio in the repeat runs, not every such curve was filed as active; the % refers to the signal ratio)
Summary of the method: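 Agonist mode reporter screen: HepG2 cells with ARE-controlled beta-lactamase are incubated with test compounds for 16 h at 37 C, and beta-lactamase activity is measured as fluorescence of cleaved B/G FRET substrate.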

[8] = qHTS assay for small molecule agonists of the antioxidant response element (ARE) signaling pathway - cell viability counter screen (AID 743203; calls by dose curve; further: nearly all actives have a fitted effect of over 55% in size)
Summary of the method: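 Seeded at 2,000 cells/well, ARE-bla HepG2 cells were incubated 5 hrs before compound addition. After 16 hrs of treatment at 37C with 5% CO2, CellTiter-Glo reagent was added and luminescence read 30 min later.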

[9] = qHTS assay for small molecule activators of the heat shock response signaling pathway - cell viability counter screen (AID 743209); further: nearly all actives have a fitted effect of over 50% in size
Summary of the method: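 First, HSE-bla HeLa cells were seeded at 1500 cells/well and kept overnight at 37 C. Next, compounds were pinned in and incubated 5 h. After the FRET substrate step, CellTiter-Glo was added and luminescence read 30 min later.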

[10] = qHTS assay for small molecule activators of the heat shock response signaling pathway (AID 743210; active means well fitted activation curve with a large enough effect in the signal ratio in the repeat runs, with a control signal flat, not every such curve was filed as active; the % refers to the signal ratio;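 further: HeLa cells with beta-lactamase reporter driven by heat shock elements; series mostly up to about 63 µM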)
Summary of the method: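 Quantitative high-throughput format using an engineered HeLa line in which heat shock response elements drive beta-lactamase; after 5 h with compound, cells received a B/G FRET substrate and fluorescence was read.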

[11] = qHTS assay to identify small molecule agonists of the peroxisome proliferator-activated receptor delta (PPARd) signaling pathway - cell viability counter screen (AID 743211); further: nearly all actives have a fitted effect of over 55% in size
Summary of the method: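 Viability was measured as CellTiter-Glo luminescence (30 min, room temperature) in the same wells as the beta-lactamase readout. GeneBLAzer PPARd UAS-bla HEK293H cells received compound after 5 h plating and were incubated 17 h at 37 C.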

[12] = qHTS assay to identify small molecule antagonists of the peroxisome proliferator-activated receptor delta (PPARd) signaling pathway - cell viability counter screen (AID 743213); further: nearly all actives have a fitted effect of over 50% in size
Summary of the method: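 PPARd-bla HEK293H cells (3000/well) got compound plus 300 nM L165041 agonist for 17 h at 37 C. Viability in the same wells came from CellTiter-Glo luminescence after 30 min at room temperature.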

[13] = target: Peroxisome proliferator-activated receptor delta (Homo sapiens) (UniProt Q03181); experiment: qHTS assay to identify small molecule antagonists of the peroxisome proliferator-activated receptor delta (PPARd) signaling pathway (AID 743215; active means well fitted inhibition curve with a large enough effect in the signal ratio in the repeat runs, not every such curve was filed as active; the % refers to the signal ratio;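 further: cells stimulated with agonist L165041 at 300 nM final during compound exposure; series mostly up to about 62 µM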)
Summary of the method: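 Inhibition of L165041-driven (300 nM final) PPARd signaling is scored in HEK293H UAS-bla cells. Exposure lasts 17 h at 37 C; beta-lactamase activity is then read by FRET substrate fluorescence after 2 h at room temperature.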

[14] = target: Bile acid receptor (Homo sapiens) (UniProt Q96RI1); experiment: qHTS assay to identify small molecule antagonists of the farnesoid-X-receptor (FXR) signaling pathway (AID 743217; active means well fitted inhibition curve with a large enough effect in the signal ratio in the repeat runs, not every such curve was filed as active; the % refers to the signal ratio)
Summary of the method: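 Antagonist mode against 50 uM (final) chenodeoxycholic acid stimulation in FXR-bla HEK 293T cells, 16 h at 37 °C. Inhibition detected as reduced beta-lactamase activity via LiveBLAzer B/G FRET fluorescence after 2 h at room temperature.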

[15] = qHTS assay to identify small molecule agonists of the farnesoid-X-receptor (FXR) signaling pathway - cell viability counter screen (AID 743218); further: nearly all actives have a fitted effect of over 45% in size; further: potency means the concentration at half of the fitted maximal effect
Summary of the method: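 Cytotoxicity counter-screen run in parallel, same wells: FXR-UAS-bla HEK 293T cells dosed 16 h at 37 C, viability read by CellTiter-Glo luminescence after 30 min at room temperature.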

[16] = target: Bile acid receptor (Homo sapiens) (UniProt Q96RI1); experiment: qHTS assay to identify small molecule agonists of the farnesoid-X-receptor (FXR) signaling pathway (AID 743220; active means well fitted activation curve with a large enough effect in the signal ratio in the repeat runs, not every such curve was filed as active; the % refers to the signal ratio)
Summary of the method: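 Beta-lactamase reporter under UAS control in GeneBLAzer FXR HEK 293T cells (5000/well) measured with LiveBLAzer FRET substrate after 2 h at room temperature. Compound exposure lasted 16 h at 37C.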

[17] = qHTS assay to identify small molecule antagonists of the farnesoid-X-receptor (FXR) signaling pathway - cell viability counter screen (AID 743221; active means well fitted cell-killing curve with a large enough effect in the repeat runs, not every such curve was filed as active; further: nearly all actives have a fitted effect of over 50% in size)
Summary of the method: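 Cytotoxicity counter screen run in the FXR-bla reporter wells: HEK 293T cells exposed to compound with 50 uM (final) chenodeoxycholic acid for 16 h, 37 C, then viability measured by CellTiter-Glo luminescence after 30 min, room temperature.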

[18] = target: Vitamin D3 receptor (Homo sapiens) (UniProt P11473); experiment: qHTS assay to identify small molecule antagonists of the vitamin D receptor (VDR) signaling pathway (AID 743223; active means well fitted inhibition curve with a large enough effect in the signal ratio in the repeat runs, not every such curve was filed as active; the % refers to the signal ratio)
Summary of the method: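 Antagonist mode: compound added to VDR-bla cells alongside agonist 1alpha,25-dihydroxyvitamin D3 (3 nM final), incubation 16 h at 37C. Read-out is LiveBLAzer FRET fluorescence, 2 h at room temperature.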

[19] = target: Peroxisome proliferator-activated receptor delta (Homo sapiens) (UniProt Q03181); experiment: qHTS assay to identify small molecule agonists of the peroxisome proliferator-activated receptor delta (PPARd) signaling pathway (AID 743212; calls by dose curve)
Summary of the method: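 Quantitative high-throughput agonist screen in a HEK293H beta-lactamase reporter line under UAS control. Compounds in DMSO, at 37 C. Fluorescence read after 2 h with FRET substrate at room temperature.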

[20] = target: Vitamin D3 receptor (Homo sapiens) (UniProt P11473); experiment: qHTS assay to identify small molecule agonists of the vitamin D receptor (VDR) signaling pathway (AID 743222; calls by dose curve)
Summary of the method: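 Quantitative HTS agonist-mode screen: compounds in DMSO were pin-transferred onto VDR-bla cells and incubated 16 h at 37C, 5% CO2. Reporter activity was detected with LiveBLAzer B/G FRET substrate after 2 h at room temperature.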

Chain of Vitamin D3 receptor (Homo sapiens) (P11473 whole entry, looked up): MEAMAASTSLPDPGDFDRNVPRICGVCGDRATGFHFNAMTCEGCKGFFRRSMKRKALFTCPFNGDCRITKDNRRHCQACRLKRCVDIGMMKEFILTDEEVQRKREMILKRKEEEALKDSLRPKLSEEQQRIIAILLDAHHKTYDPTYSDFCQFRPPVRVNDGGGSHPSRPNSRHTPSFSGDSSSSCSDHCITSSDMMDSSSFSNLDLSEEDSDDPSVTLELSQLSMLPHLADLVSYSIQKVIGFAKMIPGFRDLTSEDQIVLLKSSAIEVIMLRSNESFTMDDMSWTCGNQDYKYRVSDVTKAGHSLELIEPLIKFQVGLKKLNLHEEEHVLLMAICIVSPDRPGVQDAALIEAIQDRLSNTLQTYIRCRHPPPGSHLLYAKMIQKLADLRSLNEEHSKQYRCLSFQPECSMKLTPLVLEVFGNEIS
Chain of Bile acid receptor (Homo sapiens) (Q96RI1 whole entry, looked up): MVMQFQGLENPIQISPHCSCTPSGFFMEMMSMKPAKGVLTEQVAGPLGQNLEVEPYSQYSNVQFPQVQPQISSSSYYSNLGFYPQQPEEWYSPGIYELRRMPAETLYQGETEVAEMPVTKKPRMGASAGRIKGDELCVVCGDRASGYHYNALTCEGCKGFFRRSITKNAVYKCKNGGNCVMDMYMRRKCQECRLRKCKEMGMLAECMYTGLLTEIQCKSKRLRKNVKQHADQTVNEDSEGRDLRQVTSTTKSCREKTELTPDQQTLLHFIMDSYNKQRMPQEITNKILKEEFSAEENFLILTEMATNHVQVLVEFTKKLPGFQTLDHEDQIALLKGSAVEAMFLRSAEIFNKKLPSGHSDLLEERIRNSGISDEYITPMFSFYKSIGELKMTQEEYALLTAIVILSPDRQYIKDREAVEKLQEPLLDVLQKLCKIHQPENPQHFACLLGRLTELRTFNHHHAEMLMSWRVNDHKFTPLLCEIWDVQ
Chain of Aryl hydrocarbon receptor (Homo sapiens) (P35869 whole entry, looked up): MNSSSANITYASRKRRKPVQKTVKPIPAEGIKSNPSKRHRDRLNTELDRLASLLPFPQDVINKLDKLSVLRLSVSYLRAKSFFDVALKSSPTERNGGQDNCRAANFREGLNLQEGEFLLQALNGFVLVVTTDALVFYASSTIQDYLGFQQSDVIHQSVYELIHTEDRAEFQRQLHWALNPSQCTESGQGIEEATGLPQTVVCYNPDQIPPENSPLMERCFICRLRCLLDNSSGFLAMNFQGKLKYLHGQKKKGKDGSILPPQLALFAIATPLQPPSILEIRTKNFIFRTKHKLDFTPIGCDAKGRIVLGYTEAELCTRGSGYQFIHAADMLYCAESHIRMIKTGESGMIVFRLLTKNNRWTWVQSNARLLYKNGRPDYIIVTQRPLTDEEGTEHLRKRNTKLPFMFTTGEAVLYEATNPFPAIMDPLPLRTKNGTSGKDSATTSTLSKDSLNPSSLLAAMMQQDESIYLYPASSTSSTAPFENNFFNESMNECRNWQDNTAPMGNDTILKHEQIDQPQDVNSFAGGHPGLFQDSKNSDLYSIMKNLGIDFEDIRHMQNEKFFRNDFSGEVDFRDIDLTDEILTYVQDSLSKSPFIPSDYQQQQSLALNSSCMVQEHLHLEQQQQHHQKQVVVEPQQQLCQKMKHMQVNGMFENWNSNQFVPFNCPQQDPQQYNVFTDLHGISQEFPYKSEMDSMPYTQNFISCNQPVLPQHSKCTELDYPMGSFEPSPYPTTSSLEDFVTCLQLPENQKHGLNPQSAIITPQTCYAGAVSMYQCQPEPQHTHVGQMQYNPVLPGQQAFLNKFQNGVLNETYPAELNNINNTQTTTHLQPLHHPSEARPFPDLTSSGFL
Chain of Peroxisome proliferator-activated receptor gamma (Homo sapiens) (P37231 whole entry, looked up): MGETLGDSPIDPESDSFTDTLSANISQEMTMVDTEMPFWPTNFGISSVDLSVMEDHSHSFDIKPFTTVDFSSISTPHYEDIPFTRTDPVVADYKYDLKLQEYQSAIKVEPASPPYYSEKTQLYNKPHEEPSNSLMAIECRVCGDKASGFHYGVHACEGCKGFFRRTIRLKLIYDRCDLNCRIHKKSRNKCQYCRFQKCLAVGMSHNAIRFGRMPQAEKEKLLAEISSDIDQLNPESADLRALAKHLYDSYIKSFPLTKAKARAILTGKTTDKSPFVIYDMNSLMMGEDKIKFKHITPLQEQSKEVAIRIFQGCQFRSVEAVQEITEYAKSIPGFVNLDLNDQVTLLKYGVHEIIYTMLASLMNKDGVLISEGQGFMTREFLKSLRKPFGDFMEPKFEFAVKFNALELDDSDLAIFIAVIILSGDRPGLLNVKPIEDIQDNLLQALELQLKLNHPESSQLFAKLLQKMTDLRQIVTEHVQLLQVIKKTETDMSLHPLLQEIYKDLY
Chain of Peroxisome proliferator-activated receptor delta (Homo sapiens) (Q03181 whole entry, looked up): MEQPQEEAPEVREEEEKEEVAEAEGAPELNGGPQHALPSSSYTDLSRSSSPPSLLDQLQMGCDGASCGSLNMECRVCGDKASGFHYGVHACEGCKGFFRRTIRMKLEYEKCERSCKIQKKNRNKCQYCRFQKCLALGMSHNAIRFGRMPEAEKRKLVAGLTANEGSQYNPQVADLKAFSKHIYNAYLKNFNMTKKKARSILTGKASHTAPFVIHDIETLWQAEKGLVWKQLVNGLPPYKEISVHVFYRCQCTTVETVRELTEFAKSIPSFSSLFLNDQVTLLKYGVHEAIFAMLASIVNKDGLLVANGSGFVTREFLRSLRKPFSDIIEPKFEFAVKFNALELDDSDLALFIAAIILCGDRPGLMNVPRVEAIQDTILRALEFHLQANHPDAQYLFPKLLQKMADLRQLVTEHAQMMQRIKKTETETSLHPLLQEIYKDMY

SMILES | Potency [1] | Potency [2] | Potency [3] | Potency [4] | Potency [5] | Potency [6] | Potency [7] | Potency [8] | Potency [9] | Potency [10] | Potency [11] | Potency [12] | Potency [13] | Potency [14] | Potency [15] | Potency [16] | Potency [17] | outcome [18] | Potency [19] | Potency [20]
CC(=O)c1cccc([N+](=O)[O-])c1 | inactive | inactive | inactive | inactive | inactive | inactive | inactive | inactive | inactive | inactive | inactive | inactive | inactive | inactive | inactive | inactive | inactive | inactive |  | 
CC(CC=O)c1ccccc1 (stereo not drawn) | inactive | inactive | inactive | inactive | inactive | inactive | inactive | inactive | inactive | inactive | inactive | inactive | inactive |  |  |  |  | inactive | inactive | 
c1ccc(CNCCNCc2ccccc2)cc1 | inactive | inactive | inactive | inactive |  | inactive | inactive | inactive | inactive | inactive | inactive | inactive |  |  |  |  |  | inactive | inactive | 
OC(CN1CCC(Cc2ccc(F)cc2)CC1)c1ccc(Cl)cc1 (stereo not drawn) | inactive | inactive | inactive | inactive | inactive | inactive |  |  | inactive |  | inactive | inactive |  | inactive |  | inactive | inactive |  |  | 
COC(C)(C)CCO | inactive | inactive | inactive | inactive |  | inactive | inactive | inactive | inactive | inactive | inactive | inactive | inactive |  | inactive |  | inactive | inactive |  | inactive
CCOC(=O)NCCOc1ccc(Oc2ccccc2)cc1 | inactive | inactive | inactive | inactive | 38.9 µM (active) |  |  | inactive | inactive | inactive | inactive |  |  | inactive |  | inactive | inactive | inactive | inactive | inactive
CNC(=O)CN(CCN(CCN(CC(=O)[O-])CC(=O)NC)CC(=O)[O-])CC(=O)[O-].O.[Gd+3] | inactive | inactive | inactive | inactive | inactive | inactive | inactive |  | inactive |  | inactive | inactive | inactive |  | inactive |  | inactive | inactive | inactive | 
NCC(=O)CCC(=O)O | inactive | inactive | inactive | inactive | inactive | inactive |  | inactive | inactive | inactive | inactive | inactive |  | inactive | inactive | inactive | inactive | inactive |  | inactive
CCO[Si](CCCCl)(OCC)OCC | inactive | inactive | inactive | inactive | inactive | inactive | inactive |  | inactive | inactive |  | inactive | inactive |  | inactive |  | inactive | inactive |  | 
CCCCCCCCO[C@@H]1O[C@H](CO)[C@@H](O)[C@H](O)[C@H]1O | inactive | inactive | inactive | inactive | inactive | inactive | inactive |  | inactive | inactive |  | inactive |  | inactive |  | inactive | inactive |  |  | inactive
CC[N+](C)(CC)CCOC(=O)C(O)(c1ccccc1)C1CCCCC1 (stereo not drawn) | inactive | inactive | inactive | inactive |  | inactive | inactive | inactive | inactive | inactive | inactive | inactive |  |  | inactive |  | inactive | inactive |  | inactive
CCCCCCCC/C=C\CCCCCCCC(=O)OCC | inactive | inactive | inactive | inactive | inactive |  |  | inactive | inactive | inactive |  |  |  |  | inactive |  | inactive | inactive |  | 
NCC(=O)O | inactive | inactive | inactive | inactive | inactive |  | inactive | inactive | inactive | inactive | inactive | inactive | inactive |  |  |  | inactive | inactive | inactive | inactive
CC(=O)c1ccc2c(c1)N(CCCN1CCC(CCO)CC1)c1ccccc1S2 | inactive | inactive | inactive | inactive | inactive | inactive | inactive |  |  | inactive |  |  |  |  | 29.8 µM (active) |  |  |  |  | 
CC(=O)c1ccc2c(c1)N(CCCN(C)C)c1ccccc1S2 | inactive | inactive | inactive | inactive | inactive | inactive |  | inactive | inactive | inactive |  | inactive |  |  |  |  |  |  | inactive | 
Cc1[nH]c(C)c(Cl)c(=O)c1Cl | inactive | inactive | inactive | inactive | inactive | inactive | inactive |  | inactive | inactive |  |  |  |  | inactive |  | inactive | inactive |  | 
COc1cc(Cl)c(OC)cc1N | inactive | 30.6 µM (active) | inactive | inactive | inactive | inactive |  | inactive | inactive | inactive | inactive | inactive | inactive | inactive | inactive | inactive | inactive | inactive | inactive | inactive
OC[C@H]1O[C@@H](OCCc2ccc(O)cc2)[C@H](O)[C@@H](O)[C@@H]1O | inactive | inactive | inactive | inactive | inactive | inactive |  | inactive | inactive | inactive | inactive | inactive | inactive | inactive | inactive | inactive |  |  | inactive | 
